Test results: PubChem BioAssay (Tox21)
Inconclusive results are not listed. A number with no mark means an inactive call. Active and inactive are the calls of the source. Calls follow the shape of the dose curve; as a rule, active = well fitted cell-killing curve with a large enough effect in the repeat runs; inconclusive = weak or mixed curves, or effect the other way; inactive = flat fitted curve, though single readings scatter.

assay: qHTS assay to identify small molecule agonists of the TGF-beta/Smad signaling pathway - cell viability counter screen (AID 1346829); conditions: SBE-bla HEK293T viability, CellTiter-Glo luminescence, 5 h; series mostly up to 76.8 µM; also: top concentration of the series differs between compounds; nearly all actives have a fitted effect of over 45% in size
In short: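 Cytotoxicity counter screen: CellTiter-Glo luminescence (30 min, room temperature) measured in the SBE-bla HEK 293T reporter wells after 5 hr compound treatment at 37 C and the 2 hr substrate step.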
% is scaled to controls: 0 for no effect and ±100 for the full control effect.

Row | Compound | outcome | activity change, negative = cytotoxicity
1 | CCC(=O)O[C@]1(C(=O)CCl)[C@@H](C)C[C@H]2[C@@H]3CCC4=CC(=O)C=C[C@]4(C)[C@@]3(F)[C@@H](O)C[C@@]21C | inactive | –
2 | Nc1cccc(S(=O)(=O)c2cccc(N)c2)c1 | inactive | –
3 | O=CC1CC=CCC1 (configuration not stated) | inactive | –
4 | CN(C)CCN(Cc1ccsc1)c1ccccn1 | inactive | –
5 | Brc1c2ccccc2c(Br)c2ccccc12 | – | -9.36% [at 6.97 µM]
6 | COC(C)OC | inactive | –
7 | O=[N+]([O-])c1ccc(NCCO)c(OCCO)c1 | inactive | –
8 | CCCCCC[C@@H](O)C/C=C\CCCCCCCC(=O)OC | inactive | –
9 | COc1ccc2cccc(CCNC(C)=O)c2c1 | inactive | –
10 | OC(C#CCN1CCCC1)(c1ccccc1)c1ccccc1 | inactive | –
11 | CC(C)(C)Cl | inactive | –
12 | CCN(CC)CCNc1ccc(CNC=O)c2sc3ccc(OC)cc3c(=O)c12 | inactive | –
13 | CCOC(=O)C(F)(F)F | inactive | –
14 | CC(=O)c1cccc([N+](=O)[O-])c1 | inactive | –
15 | COc1ccc(C(=O)N2CCN(CC(=O)N3CCOCC3)CC2)cc1 | inactive | –
16 | O=C(O)CNCC(=O)O | – | -7.04% [at 6.97 µM]
17 | O=C(O)c1ccc(S(=O)(=O)O)cc1C(=O)O | inactive | –
18 | CCCn1cnc2c1c(=O)n(CCCCC(C)=O)c(=O)n2C | inactive | –
19 | CCCCCCCCCCCC(=O)OC[C@@H](O)[C@H]1OC[C@H](OCCO)[C@H]1OCCO | inactive | –
20 | O=C1OC(CN2CCOCC2)CN1/N=C/c1ccc([N+](=O)[O-])o1 (configuration not stated) | inactive | –
21 | Nc1ccc(N)c2c1C(=O)c1ccccc1C2=O | inactive | –
22 | CN(C)c1ccc(C(c2ccccc2)c2ccc(N(C)C)cc2)cc1 | inactive | –
